The record followed here is the supplement of paper PMC10338343.

± gives the standard deviation. In all, about 8,200 sequences were measured (“pre-steady-state target cleavage rate”: median about 0.024, highest 2% from about 1.3 on). The list comes from a sample in which the highest values are over-represented; it also holds similar and randomly drawn sequences. Some results are limits rather than exact numbers.

This test concerns MIWI (PIWIL1) piRISC loaded with L1MC piRNA (30 nt). As to the kind of experiment: pre-steady-state target cleavage rate (min^-1); MIWI and MILI are mouse PIWI proteins and EfPiwi is from a freshwater sponge; tags in brackets are library labels; higher = faster piRNA-guided slicing of the target. The conditions noted are these: guide: L1MC piRNA 5'p-UAACUAAAUACUAUGCAAGCUGUAGGUCCU
A digest of the protocol: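 Active affinity-purified piRISC (1 nM) loaded with one synthetic guide was mixed with a transcribed, DNA-blocked target RNA library (0.1 nM), with or without 500 nM GTSF1 partner protein, in HEPES–potassium acetate buffer at 33 °C for 0–8 or 0–960 min. Uncleaved targets were sequenced, normalised to depth and to weakly complementary targets, and pooled across three trials, with k3 capped at 0.0001 min^-1. The pre-steady-state cleavage rate was determined with a burst-and-steady-state fit.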

Where [1] appears, read: auxiliary factor: 500 nM mouse GTSF1.
The mark [2] stands for this setting: auxiliary factor: none (no GTSF1).

As for AGGACCUAGAGCUUGCAAAGUAUUUAGUUA, the “pre-steady-state target cleavage rate” value is 1.17 ± 0.054 under setting [1] and 0.0284 ± 0.0069 under setting [2]. In the same order, the values of AGGACCUUCAGCUUGCAUUGUAUUUAGUUA are 0.966 ± 0.031 and 0.0424 ± 0.01.

Regarding AGGACCUACAGCUUGUAUAGUAUUUAGUUA, the “pre-steady-state target cleavage rate” value reads like this: under setting [1], 1.6 ± 0.061; under setting [2], 0.0803 ± 0.015.

UCCUGCGACAGCUUGCAUAGUAUUUAGUUA: the “pre-steady-state target cleavage rate” value came to 1.19 ± 0.06 under setting [1] and 0.0863 ± 0.017 under setting [2].

Turning to AGGACCUACAGCUUGCAUUGUAUAUAGUUA, the “pre-steady-state target cleavage rate” value was found to be 0.395 ± 0.031 under setting [1] and 0.0219 ± 0.0046 under setting [2]. Taken in the same sequence, the figures for UCCUGGAACAGCUUGCAAAGUAUAUAGUUA were 0.459 ± 0.037 and 0.0164 ± 0.0061. Taken in the same sequence, the figures for AGCACCUUCAGCUUGCAUAGUAUUUAGUUA were 0.711 ± 0.089 and 0.0548 ± 0.014.

Consider UGGACCUACUAGCUUGCAUAGUAUUUAGUUA, for which the “pre-steady-state target cleavage rate” value is, setting by setting: under setting [1], 0.63 ± 0.036; under setting [2], 0.0509 ± 0.01.

Consider UCCUCCUACAGCUUGCUUAGUAUUUAGUUA, for which the “pre-steady-state target cleavage rate” value reads like this: under setting [1], 1.28 ± 0.06; under setting [2], 0.0241 ± 0.0053.

Consider AGGACCUACUGCUUGCAUUGUAUUUAGUUA, for which the “pre-steady-state target cleavage rate” value by setting is: under setting [1], 0.892 ± 0.03; under setting [2], 0.0384 ± 0.008.

For UCCUGGUACAGCUACCAUAGUAUUUAGUUA, the “pre-steady-state target cleavage rate” value under setting [1] was determined as 0.366 ± 0.05. As for UCCUGGAUGUCGAACCAUACUAAUUAGUUA, under setting [2], the “pre-steady-state target cleavage rate” value was below 0.0001. UCGACCUUGUGCUUGCAUAGUAUUUAGUUA: the “pre-steady-state target cleavage rate” value by setting is: under setting [1], 0.871 ± 0.038; under setting [2], 0.0513 ± 0.0098.

In the case of UCCUGGAACAGCUUGCAAAGUAAUUAGUUA, the “pre-steady-state target cleavage rate” value under setting [1] was found to be 0.545 ± 0.038 and the “pre-steady-state target cleavage rate” value under setting [2] was 0.0139 ± 0.0055. Consider UCCUGGAACAGCUUGCAUAGCUAUUUAGUUA, for which, under setting [1], the “pre-steady-state target cleavage rate” value was determined as 0.0102 ± 0.0047.

For UCCUGGAUGUCCUUGCAUAGUAUUUAGUGUA, the “pre-steady-state target cleavage rate” value is, setting by setting: under setting [1], 0.0232 ± 0.0073; under setting [2], 0.00487 ± 0.0027.

For AGGACCUACAGCUUGCAUAGAUUUUAGAAA, under setting [1], the “pre-steady-state target cleavage rate” value is 0.247 ± 0.071. Consider UGGACCAACAGCUUGGAUAGUAUUUAGUUA, for which the “pre-steady-state target cleavage rate” value by setting is: under setting [1], 1.49 ± 0.054; under setting [2], 0.0691 ± 0.011. In the same order, the values of UCCUGCUACUGCUUGCAUAGUAUAUAGUUA are 0.226 ± 0.024 and 0.0142 ± 0.0034. Take UCCUCGUACAGCUUGCAUAGUAUUUAGAAA: the “pre-steady-state target cleavage rate” value was found to be 0.363 ± 0.029 under setting [1] and 0.00538 ± 0.0021 under setting [2]. Taken in the same sequence, the figures for UCGACCUACACCUUGCAUAGUAUUUACUUA were 0.254 ± 0.034 and 0.0244 ± 0.0036. In the same order, the values of UGGACCUACAGCAUUGCAUAGUAUUUAGUUA are 1.27 ± 0.11 and 0.0665 ± 0.014. In the same order, the values of UGGACCUACAUGCUUGCAUAGUAUUUAGUUA are 0.925 ± 0.054 and 0.0601 ± 0.013.

As for AGGACCUACAGCUUGCAUAGUAAAAACAAA, the “pre-steady-state target cleavage rate” value under setting [1] was 0.268 ± 0.068. For UCCUGCUACAGCUUGCAUAGUUAUUUAGUUA, the “pre-steady-state target cleavage rate” value under setting [1] amounted to 0.073 ± 0.013 and the “pre-steady-state target cleavage rate” value under setting [2] was 0.00386 ± 0.0025. Taken in the same sequence, the figures for ACGACCUACAGCUUGCUUAGUAUUUAGUUA were 1.57 ± 0.074 and 0.0527 ± 0.013.

Consider AGGACCUACAGCUUGCGAUAGUAUUUAGUUA, for which the “pre-steady-state target cleavage rate” value under setting [1] was 0.108 ± 0.026. The same measure, in the same setting: the result for UCCACCUACAGCUUGCUAUGUAUUUAGAAA reads 0.00878 ± 0.0045. As for UCGACCUACAGCAUGCAUAGUAUUUAGUUA, the “pre-steady-state target cleavage rate” value was found to be 1.48 ± 0.049 under setting [1] and 0.0548 ± 0.013 under setting [2]. In the same order, the values of UCCUGCUACAGCUUGCAUAGUAUAUACUUA are 0.111 ± 0.017 and 0.00755 ± 0.0036. Consider UCCACCUACACGUUGCAUAGUAUUUUCAAA, for which the “pre-steady-state target cleavage rate” value under setting [1] is 0.22 ± 0.036. For UCGUCCUAGAGCUUGCAUAGUAUUUAGUUA, the “pre-steady-state target cleavage rate” value runs as follows: under setting [1], 0.957 ± 0.041; under setting [2], 0.0436 ± 0.0072. AGGACCUACAGCAAGCAUAGUAUUUAGUUA: the “pre-steady-state target cleavage rate” value under setting [1] came to 1.2 ± 0.069 and the “pre-steady-state target cleavage rate” value under setting [2] was 0.0105 ± 0.0035.

For the sequence AGCACCUACAGCUUGCAUAGUAUUUACUUA, under setting [1], the “pre-steady-state target cleavage rate” value was determined as 1.4 ± 0.24. As to AGGAGCCUACAGCUUGCAUAGUAUUUAGUUA, the “pre-steady-state target cleavage rate” value reads like this: under setting [1], 1.4 ± 0.072; under setting [2], 0.0847 ± 0.013. In the same order, the values of UCGAGCUACAGCUUGCAUAGUAUUUAGAUA are 0.443 ± 0.041 and 0.0206 ± 0.0046. As to AGGACCUACACCUUGCUUAGUAUUUAGUUA, the “pre-steady-state target cleavage rate” value is, setting by setting: under setting [1], 1.17 ± 0.057; under setting [2], 0.046 ± 0.0082. On to UCCUCCUACAGCUUGCAUUGUAUUAAGUUA, for which the “pre-steady-state target cleavage rate” value was found to be 0.309 ± 0.026 under setting [1] and 0.00813 ± 0.0024 under setting [2]. Turning to UUGACCUACAGCUUGCAUAGUAUUUAGUUA, the “pre-steady-state target cleavage rate” value is 1.16 ± 0.061 under setting [1] and 0.0724 ± 0.012 under setting [2]. In the same order, the values of AGGACCAACAGCUUGGAUAGUAUUUAGUUA are 1.41 ± 0.059 and 0.0681 ± 0.01.

In the case of UCCACGAACAGCUUGCAUAGUAUUUAGAAA, the “pre-steady-state target cleavage rate” value by setting is: under setting [1], 0.328 ± 0.039; under setting [2], 0.00702 ± 0.0022. Taken in the same sequence, the figures for UGGACCUAUCAGCUUGCAUAGUAUUUAGUUA were 1.48 ± 0.086 and 0.074 ± 0.016. In the same order, the values of UCGUACCUACAGCUUGCAUAGUAUUUAGUUA are 0.909 ± 0.034 and 0.0778 ± 0.016. Regarding UCGACCUACAGCUUGCAUAGUAUUUAGAUA, the “pre-steady-state target cleavage rate” value reads like this: under setting [1], 0.564 ± 0.043; under setting [2], 0.0299 ± 0.0074. Taken in the same sequence, the figures for UGGACCUACAGCUAGCAUAGUAUUUAGUUA were 1.41 ± 0.074 and 0.0334 ± 0.0077. Taken in the same sequence, the figures for AGGGCCUACAGCUUGCAUAGUAUUUAGUUA were 1.39 ± 0.061 and 0.106 ± 0.023. On to AGGACCUAGUCCUUGCAUAGUAUUUACAAA, for which the “pre-steady-state target cleavage rate” value reads like this: under setting [1], 0.256 ± 0.046; under setting [2], 0.00328 ± 0.0019.

Turning to AGGACCUACAGCUUGCAUGUAUUUAGUUA, the “pre-steady-state target cleavage rate” value by setting is: under setting [1], 0.485 ± 0.048; under setting [2], 0.00718 ± 0.0034. In the same order, the values of UGCACCUACAGCAUGCAUAGUAUUUAGUUA are 0.998 ± 0.092 and 0.0271 ± 0.0047. As for UCGAACCUACAGCUUGCAUAGUAUUUAGUUA, the “pre-steady-state target cleavage rate” value by setting is: under setting [1], 1.37 ± 0.046; under setting [2], 0.0781 ± 0.016. Taken in the same sequence, the figures for UCCUGGUACAGCUUGCAUAGUAUUCUAGUUA were 0.442 ± 0.092 and 0.00651 ± 0.0028. Taken in the same sequence, the figures for UGGUCCUACAGCAUGCAUAGUAUUUAGUUA were 1.19 ± 0.061 and 0.0657 ± 0.014. Consider UCCUGGAUGUGCUUGCAUAGUAUUUUGUAA, for which the “pre-steady-state target cleavage rate” value runs as follows: under setting [1], 0.0569 ± 0.016; under setting [2], 0.00775 ± 0.0023. In the same order, the values of UCCUGGUCCAGCUUGCAUAGUAUUUAGUUA are 0.717 ± 0.055 and 0.0383 ± 0.0079.

Take UCGACCUACAGCUUGCAUAUAUUUAGUUA: the “pre-steady-state target cleavage rate” value under setting [1] is 0.489 ± 0.044. The same measure, in the same setting: the result for UCCUGGAUGUGCUUGCAUAGUAUAAAGUAA reads 0.00523 ± 0.0043. With UCCUCCUACAGCUUGGAUAGUAUUUAGUAA, the “pre-steady-state target cleavage rate” value is, setting by setting: under setting [1], 0.707 ± 0.045; under setting [2], 0.0186 ± 0.0033. For the sequence UCGACCUACAGCUUGACAUAGUAUUUAGUUA, the “pre-steady-state target cleavage rate” value under setting [1] is 0.952 ± 0.072 and the “pre-steady-state target cleavage rate” value under setting [2] amounted to 0.00438 ± 0.0026. In the case of UCGACCUACAGCUUGGAUAGUAUUUACAAA, under setting [1], the “pre-steady-state target cleavage rate” value stood at 0.179 ± 0.036. Take UCCUCCUACAGCUUGCAUAGUAUUUAGAUUA: the “pre-steady-state target cleavage rate” value by setting is: under setting [1], 0.342 ± 0.031; under setting [2], 0.0121 ± 0.0024.

Turning to UCCAGCCUACAGCUUGCAUAGUAUUUAGUUA, the “pre-steady-state target cleavage rate” value is, setting by setting: under setting [1], 1.32 ± 0.062; under setting [2], 0.0623 ± 0.0092.

As for AGGACAUACAGCUUGCAUAGUAUUUAGUUA, the “pre-steady-state target cleavage rate” value stood at 1.32 ± 0.055 under setting [1] and 0.0818 ± 0.012 under setting [2].
